Screening data from PubChem.
The sample as a whole holds a higher share of hits than the screen did.
RMI FANCM FP = inhibitors of human RMI core complex binding to FANCM MM2; Fluorescence polarization, RMI core complex with F-MM2 peptide; stronger effect = lower value; FP signal (polarization) at 33 µM; 70,000 compounds, 0.58% hits; in the data active means FP signal below about 40
* hit, by the source's call; ! = repeats disagree.

SMILES | RMI FANCM FP
O=C(NCC1CCN(Cc2ccccc2)CC1)C(=O)Nc1cccc(C(F)(F)F)c1 | 78
CC12CCC(c3c(C(F)(F)F)n[nH]c31)C2(C)C (stereo not given) | 57
COc1ccc(N2C(=O)c3ccc(C(=O)c4ccc5c(c4)C(=O)N(c4ccc(OC)cc4)C5=O)cc3C2=O)cc1 | 6*
O=S(=O)(NCCSCc1ccco1)c1cc(C(F)(F)F)ccc1Cl | 45
Cc1ccc(OCCCC(=O)NCC(C)C)c(C)c1 | 66
COc1ccc(S(=O)(=O)Nc2cc(-c3c(O)ccc4ccccc34)c(O)c3ccccc23)cc1 | 58
O=c1c2c(-c3ccc(Cl)cc3)csc2ncn1/N=C\c1ccccc1OC(F)F | 55
O=C(O)CCN1C(=O)/C(=C\c2cccnc2)SC1=S | 62
O=c1[nH]c2ccccc2c(O)c1C=Nc1ccccc1 | 62
CS(=O)(=O)c1ncc(Br)c(C(=O)O)n1 | 55
CC(=O)Oc1cccc2c1C(=O)c1c(OC(C)=O)cc(C(=O)O)cc1C2=O | 34*
Cc1ccc(-c2ccc(N3CCN(S(=O)(=O)c4ccccc4Cl)CC3)nn2)c(C)c1 | 80
COc1cccc2sc(Nc3nc(C(C)(C)C)cs3)nc12 | 61
CC(C)Oc1ccccc1Oc1ccc(N)cn1 | 50
CC(C)N1CCc2c(sc(NC(=O)c3ccnn3C)c2-c2nc3ccccc3s2)C1 | -7*
Nc1nnc(Cc2ccccc2)o1 | 67
O=C(CS(=O)(=O)c1ccc(Cl)cc1)Nc1ccc(F)c(F)c1F | 57
O=c1c2scc(-c3cccc(Cl)c3)c2ncn1Cc1cc(=O)n2ccccc2n1 | 16*
O=C(Cc1ccc2c(c1)OCO2)N1CCCCC1 | 53
Cn1cccc1C(CNS(=O)(=O)c1ccc(F)cc1)N1CCCC1 (stereo not given) | 64
CCOc1ccc(-c2csc(NC(=O)C3CCCCC3)n2)cc1 | 71
Cc1onc(-c2ccccc2)c1C(=O)NCCNC(=O)c1c(-c2ccccc2)noc1C | -22*
Oc1c(Cl)cc(Cl)cc1C=Nc1ccc(N2CCOCC2)cc1 | 50
CCCN1CCCc2cc(CCNS(=O)(=O)CC(C)C)ccc21 | 88
CCc1nn(C)c2c(=O)c(=O)c2n(C)[nH]1 | 32*
SMILES | RMI FANCM FP
O=C1NC(=Nc2ccccc2)SC1Cc1cccc([N+](=O)[O-])c1 (stereo not given) | -6*
COc1ccccc1N1CCN(CCNC(=O)C(=O)NC(C)(C)C)CC1 | 65
O=C(NCc1ccc2[nH]c3c(c2c1)CCCC3)c1ccc(C(F)(F)F)cc1 | 43
COC(=O)c1sc2ccccc2c1NC(=O)c1ccc(Br)s1 | 85
Nc1nc(-c2ccccn2)cs1 | 68
O=C(c1ccc2c(c1)OCCO2)N1CCCCC1 | -20*
CC1c2cccc(O)c2C(O)=C2C(=O)[C@]3(O)C(O)=C(C(N)=O)C(=O)[C@@H](N(C)C)[C@@H]3C[C@@H]21 (stereo not given in full) | 79
CC(C)CC(=O)NCCOc1ccc2nnc(-c3ccccc3)n2n1 | 68
O=S(=O)(NCC(c1ccco1)N1CCc2ccccc2C1)c1cccs1 (stereo not given) | 59
CC(=O)c1ccc(C(=O)Nc2nc3c(s2)CSc2ccccc2-3)cc1 | 61
C#CCn1c(C2CC(=O)N(c3cc(Cl)ccc3C)C2)nc2ccccc21 (stereo not given) | 59
COc1ccc(S(=O)(=O)N2CCCCC2CC(=O)Nc2ccc(Br)cc2F)cc1 (stereo not given) | 74
CCC(=O)Oc1ccc(N2C(=O)c3ccccc3C2=O)cc1 | 31*
CCC(=O)Oc1cccc(N2C(=O)C3CCCCC3C2=O)c1 (stereo not given) | 53
CCOC(=O)N1CCN(C(=O)Nc2nc(CC(=O)NC(C)c3ccccc3)cs2)CC1 (stereo not given) | 62
O=C(NCc1cc(Cl)cc(Cl)c1)c1cc(Cl)cc(Cl)c1 | 51
COC(=O)c1ccc2nc(NC(=O)c3ccc(N(C)C)cc3)sc2c1 | -15*
O=C(C1=C(Cl)c2cccc3cccc(c23)C1=O)c1ccccc1 | 52
Cn1c(=O)c2c(O)c(C=Nc3cccc(Cl)c3Cl)c(=O)n(C)c2n(C)c1=O | 45
Cc1cc(C)c(S(=O)(=O)NC(CCC(=O)O)C(=O)O)cc1N(C)S(C)(=O)=O (stereo not given) | 65
COc1ccc(-c2nc(SC(CC(=O)NCCN3CCOCC3)c3ccc(OC)cc3)n[nH]2)cc1 (stereo not given) | 22*
Oc1ccc(Cl)cc1C=Nc1cccc(C(F)(F)F)c1 | 50
Cc1ccc(-c2nnc(NC(=O)CN3C(=O)CCC3=O)o2)cc1C | 50
Clc1cc(Cl)cc(C=NCc2ccccc2)c1 | 21*
c1ccc2c(c1)Nc1nc3ccccc3nc1O2 | 57
SMILES | RMI FANCM FP
Cc1cc(C)c2nc(C)cc(NC(=O)c3ccncc3)c2c1 | 66
c1cn2c(n1)NCC2 | -22*
NC(=O)N/N=C\c1ccc(-c2ccc(C(F)(F)F)cc2[N+](=O)[O-])o1 | 44
Cc1ccc2c(c1)Cc1c(nc(-c3ccccc3)nc1SCC(=O)Nc1cccc(C(=O)O)c1)O2 | 14*
COC(=O)c1ccccc1OC1OC(CO)C(O)C(O)C1O (stereo not given) | 61
Cn1c(=O)c2cc(C(=O)Nc3ccc(C(F)(F)F)cc3)sc2n(C)c1=O | 64
O=c1[nH]c2c(s1)C(c1ccc(Cl)cc1)C1C3CCC(C3)C1S2 (stereo not given) | 16*
O=C(CCc1nc2sc3c(c2c(=O)[nH]1)CCCCC3)N1CCN(c2ccccn2)CC1 | 67
NC(=O)Cc1csc(Nc2cccc(C(F)(F)F)c2)n1 | 29*
O=C(c1cc(F)ccc1OCc1ccccc1)C1OC1c1cc(Cl)cc2c1OCOC2 (stereo not given) | 49
COc1ccc2nc(-c3cccc(NC(=O)C(c4ccccc4)c4ccccc4)c3)cn2n1 | 74
CCOc1ccc(-c2noc(CS(=O)(=O)c3ccc(OC)c(Cl)c3)n2)cc1 | 68
O=C(Nc1cccc(-c2cn3ccccc3n2)c1)c1cccc(F)c1 | 80
O=c1c2cc(-c3cccs3)nn2ccn1Cc1nc(-c2ccc(Br)cc2)no1 | 93
O=C(/C=C/c1ccco1)c1c(-c2ccccc2)c2cc(Br)ccc2[nH]c1=O | 54
Cc1cc2c3c(c1)c(O)c(-c1ccccc1)c(=O)n3CCC2 | 62
Cc1ccc(OCCN2CCN(c3c4c(c(C#N)c5nc6ccccc6n35)CCCC4)CC2)cc1 | 62
COC(=O)c1c(C)[nH]c(C(=O)CN2CCCCCC2)c1C | 6*
CCCN1CCCc2cc(CCNC(=O)C(=O)NCC(C)C)ccc21 | 65
Clc1ccc(CSc2nc3ccccc3[nH]2)c(Cl)c1 | 65
Clc1cccnn1 | -3*
Cc1cc2cc(CNC(=O)c3cccc4ccccc34)ccc2n1C | 66
CN=C(C)C(C(=O)OC)=C(O)c1cccs1 | 58
O=C(CC1NCCN(Cc2ccccc2)C1=O)N/N=C\c1cc(Cl)cc(Cl)c1O (stereo not given) | 35*!
Cc1oc(-c2ccc(Cl)cc2[N+](=O)[O-])cc1C(=O)Nc1ccc(S(N)(=O)=O)cc1 | 13*
SMILES | RMI FANCM FP
N#Cc1c(N)sc2c1CCC2 | 50
Cc1cc(C)c(C#N)c(SCC(=O)N2CCCC2)n1 | 77
CC(=O)c1ccc(NS(=O)(=O)N2CCOCC2)cc1 | 66
COc1ccccc1-c1nnc(Nc2nc3ccc(F)cc3s2)o1 | 29*
CC(C)NC(=O)CCCCn1c(=O)c2ccccc2n(CC(=O)Nc2ccc(C(C)C)cc2)c1=O | 97
COC(=O)c1ccc(NC(=O)c2cc(=O)c(OCc3cccc(OC)c3)c[nH]2)cc1 | 58
COc1ccc(OC)c(NC(=O)CSc2nc3c(-c4ccccc4)c[nH]c3c(=O)n2C)c1 | 83
